Compounds with a hit are over-represented: about 9.2% of the library has one in this group of screens.
NPC1 prom act: NPC1 promoter activation; Potency, µM (highest dose often 9.22 µM), for the others: at the top dose activation, usual class: activators; Huh7 NPC1 promoter luciferase reporter, 24 h; hit rate 2.4% among 320,000; note: % of control where 0% means no effect; nearly all actives have a fitted effect of over 60% in size
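Luciferase expression driven by the NPC1 promoter was measured in stably transfected Huh7 cells after a 24 h compound incubation, using a luciferase reagent and a luminescence read.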
ELG1 DNA repair: blocks ELG1-dependent DNA repair in HEK293T cells; hit rate 2.3% among 330,000; HEK293T ELG1-luciferase reporter, luminescence, 16 h; DNA damage induced by 5-fluorouridine; Potency, µM (series often up to 46.1 µM), for the others: top-dose activity change, negative = inhibition, most hits filed as inhibitors; AID 504467; note: % is set by controls: 0 for no effect and ±100 for the full control effect; nearly all actives have a fitted effect of over 55% in size
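In this reporter screen, reduction of luminescence relative to DMSO vehicle indicated activity. Compounds and 5-fluorouridine were added together to 2,000 cells per well, incubated for 16 hr at 37 °C, then developed with ONE-Glo.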
FLuc counter: counter-screen for miR-21 project: firefly luciferase inhibitors or activators; hit rate 6.9% among 360,000; AID 588342; Potency, µM (highest dose often 57.5 µM), without a hit: top-dose activity change, negative = inhibition, actives largely listed as inhibitors; purified FLuc, Km substrates, luminescence inhibition; P08659;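 note: plate controls were vehicle for no effect and reference inhibitor for full effect; nearly all actives have a fitted effect of over 55% in size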
Target sequence (P08659 whole entry, looked up): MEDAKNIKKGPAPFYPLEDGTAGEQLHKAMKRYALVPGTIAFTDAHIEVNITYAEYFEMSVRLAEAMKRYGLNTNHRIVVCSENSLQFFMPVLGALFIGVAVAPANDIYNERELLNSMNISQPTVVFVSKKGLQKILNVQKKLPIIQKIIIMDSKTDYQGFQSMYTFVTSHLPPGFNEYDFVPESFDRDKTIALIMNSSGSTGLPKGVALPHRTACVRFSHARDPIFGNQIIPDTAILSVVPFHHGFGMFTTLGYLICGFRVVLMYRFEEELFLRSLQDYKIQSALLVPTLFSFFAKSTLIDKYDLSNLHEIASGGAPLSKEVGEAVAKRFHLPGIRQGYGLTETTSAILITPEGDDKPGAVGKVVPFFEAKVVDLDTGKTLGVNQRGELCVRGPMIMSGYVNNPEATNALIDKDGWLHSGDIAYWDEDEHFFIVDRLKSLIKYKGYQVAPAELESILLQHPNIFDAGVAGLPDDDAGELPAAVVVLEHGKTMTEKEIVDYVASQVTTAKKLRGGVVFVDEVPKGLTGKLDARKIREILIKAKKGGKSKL
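Purified P. pyralis luciferase (10nM final) with 10uM D-luciferin and 10uM ATP (Km levels) in 50mM Tris acetate pH 7.5, 10mM Mg acetate, 0.01% Tween-20, 0.05% BSA; qHTS 6-point titration, ~60 µM downward; luminescence read.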
ELG1 genotox: induces genotoxicity in HEK293T cells with luciferase-tagged ELG1. AID 504466. Potency, µM (highest dose often 46 µM), for inactives: at the top dose activity change, positive = activation, usual class: activators. HEK293T ELG1-luciferase reporter, luminescence, 16 h. hit rate 1.3% among 330,000; note: % of control where 0% means no effect; nearly all actives have a fitted effect of over 60% in size
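Cells (2,000/well) expressing the ELG1-luciferase fusion are dosed by pin tool and kept 16 hr at 37 °C, 5% CO2. Signal comes from ONE-Glo luciferase reagent after 30 min at room temperature.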
Rab9 prom act: activates the Rab9 promoter; hit rate 2.8% among 320,000; Huh7 Rab9 promoter-luciferase reporter, luminescence, 24 h; Potency, µM (highest dose often 9.22 µM), for the others: at the highest dose activation, negative = inhibition, hits mostly activators; note: % of control where 0% means no effect; nearly all actives have a fitted effect of over 60% in size
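Measured in stably transfected Huh7 cells bearing a Rab9 promoter–luciferase construct: 24 h compound treatment at 37 °C, followed by luminescence detection.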
SMN2 splice up: enhancers of SMN2 splice variant expression | HEK293 SMN2-luciferase splicing reporter, luminescence, 30-36 h | Potency, µM (top dose mostly 46.1 µM), inactives show at the highest dose activity change, positive = activation, most hits filed as activators | hit rate 2.8% among 210,000; note: % of control where 0% means no effect; nearly all actives have a fitted effect of over 55% in size
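qHTS luciferase splicing reporter: luminescence rises when SMN2 exon 7 is included in transfected HEK293 cells. Compound exposure lasted 30-36 h at 37C, with 4.5 mM final sodium butyrate as control, followed by a ONE-Glo read.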
* hit, by the source's call; [ ] = dose if it differs, or a comment. Calls come from the whole dose curve; as a rule, active = well fitted curve in the direction sought with a large enough effect; inconclusive = small, poorly fitted or top-dose-only effect, or another doubt; inactive = no such curve, though single readings can be large; an effect the other way counts as inactive or inconclusive. Potency is the fitted concentration of half-maximal effect.

What do the screens show for `CCOC(=O)c1ccccc1NC(=O)c1sc2ncn(CC)c(=O)c2c1C`?
FLuc counter: -1%; SMN2 splice up: -14%

Results for COc1cccc(/C=N/NC(=O)CN2C(=O)NC3NC(=O)NC32)c1 (stereo unspecified) ?
NPC1 prom act: 2%; ELG1 DNA repair: inconclusive; FLuc counter: -7%; ELG1 genotox: 1%; Rab9 prom act: 1%; SMN2 splice up: 20%

Results for CC(NC(=O)CSc1nc(C2CC2)n(-c2ccccc2)n1)c1ccco1 (stereo unspecified) ?
NPC1 prom act: -3%; ELG1 DNA repair: -15%; FLuc counter: -2%; ELG1 genotox: 0%; Rab9 prom act: -1%

How did O=C1CCCCCN1CP(=O)(O)CN1CCCCCC1=O do in these assays?
NPC1 prom act: -4%; ELG1 DNA repair: 2%; FLuc counter: 1%; ELG1 genotox: 1%; Rab9 prom act: -3%

Results for C=C(C)COc1ccc(-c2nc(N)ncc2Oc2ccccc2OC)c(O)c1 ?
NPC1 prom act: 2%; ELG1 DNA repair: -7%; FLuc counter: 21µM*; ELG1 genotox: 4%; Rab9 prom act: 2%; SMN2 splice up: -4%

How did Cc1nc(NC(=O)c2cccc(-c3cc4ccccc4oc3=O)c2)ccc1Br do in these assays?
NPC1 prom act: inconclusive; ELG1 DNA repair: inconclusive; FLuc counter: -20%; ELG1 genotox: 9%; Rab9 prom act: inconclusive; SMN2 splice up: inconclusive

Results for COCCn1c(=S)[nH]c2sc3c(c2c1=O)CCCC3 ?
NPC1 prom act: -1%; ELG1 DNA repair: inconclusive; FLuc counter: -12%; ELG1 genotox: -8%; Rab9 prom act: 3%

How did Cc1cc(C)c2c(N)c(C(=O)Nc3ccccc3F)sc2n1 do in these assays?
NPC1 prom act: 1.8µM*; ELG1 DNA repair: inconclusive; ELG1 genotox: inconclusive; Rab9 prom act: 2.2µM*

How did Cc1cccc(NC(=S)NNC(=O)c2csc3c2CCCC3)c1 do in these assays?
NPC1 prom act: inconclusive; ELG1 DNA repair: inconclusive; FLuc counter: 12µM*; ELG1 genotox: 0%; Rab9 prom act: inconclusive; SMN2 splice up: inconclusive

How did CCCCCN(C(=O)CCC(=O)OCC(=O)c1ccc(C(C)(C)C)cc1)c1c(N)n(CCCC)c(=O)[nH]c1=O do in these assays?
NPC1 prom act: 18%; ELG1 DNA repair: inconclusive; FLuc counter: inconclusive; ELG1 genotox: -2%; Rab9 prom act: 24%

What do the screens show for `O=C1/C(=C/c2ccc(O)cc2)COc2ccccc21`?
NPC1 prom act: 0%; ELG1 DNA repair: inconclusive; FLuc counter: 0.76µM*; ELG1 genotox: 10µM*; Rab9 prom act: -2%

What do the screens show for `CC1=C(c2ccc(C)cc2)S(=O)(=O)N(Cc2ccc(C(=O)Nc3ccc(C)c(F)c3)cc2)C1=O`?
FLuc counter: -6%

How did Cc1ccccc1C(=O)Nc1ccc(Cl)cn1 do in these assays?
NPC1 prom act: 2.5µM*; ELG1 DNA repair: inconclusive; FLuc counter: 17µM*; ELG1 genotox: 10µM*; Rab9 prom act: 3.5µM*; SMN2 splice up: 29%

How did Cc1cc(NCc2ccccn2)n2c(nc3ccccc32)c1C#N do in these assays?
NPC1 prom act: -2%; ELG1 DNA repair: -5%; FLuc counter: 2%; ELG1 genotox: -6%; Rab9 prom act: -1%; SMN2 splice up: -8%

How did COc1ccc(C(=O)Nc2nc(N)n(-c3ccccc3)n2)cc1OC do in these assays?
NPC1 prom act: 9%; ELG1 DNA repair: -13%; FLuc counter: -10%; ELG1 genotox: 0%; Rab9 prom act: -6%; SMN2 splice up: -2%

What do the screens show for `COc1ccccc1NC(=S)N(Cc1ccco1)Cc1cc2cccc(C)c2[nH]c1=O`?
NPC1 prom act: -5%; ELG1 DNA repair: 16µM*; FLuc counter: -1%; ELG1 genotox: -7%; Rab9 prom act: -4%; SMN2 splice up: 0%[1.84 µM]

What do the screens show for `CCOc1ccc2nc(NC(=O)CSc3nc(-c4ccccc4)c(C#N)c(=O)[nH]3)sc2c1`?
NPC1 prom act: 0%; ELG1 DNA repair: inconclusive; FLuc counter: 17µM*; ELG1 genotox: 11%; Rab9 prom act: 2%

Results for COCCNc1oc(-c2ccc(Cl)cc2)nc1C#N ?
NPC1 prom act: inconclusive; ELG1 DNA repair: inconclusive; FLuc counter: 11µM*; ELG1 genotox: inconclusive; Rab9 prom act: inconclusive; SMN2 splice up: inconclusive

How did Cc1c(Cl)ccc2sc(N3CCN(C(=O)CCS(=O)(=O)c4ccc(F)cc4)CC3)nc12 do in these assays?
FLuc counter: -16%

How did Cc1ccc2cc(CN(Cc3ccco3)C(=S)NCC3CCCO3)c(=O)[nH]c2c1 (stereo unspecified) do in these assays?
NPC1 prom act: -3%; ELG1 DNA repair: 21µM*; FLuc counter: 5%; ELG1 genotox: -6%; Rab9 prom act: -20%

What do the screens show for `Cc1ccc(NC2CCCN(C(=O)c3ccoc3C)C2)cc1C` (stereo unspecified)?
NPC1 prom act: 2%; ELG1 DNA repair: 0%; FLuc counter: 0%; ELG1 genotox: -6%; Rab9 prom act: -3%

What do the screens show for `CCOc1ccc(N2C(=O)C3C(c4ccc(OC)cc4OC)NC(CCSC)(C(=O)OC)C3C2=O)cc1` (stereo unspecified)?
NPC1 prom act: -1%; ELG1 DNA repair: inconclusive; FLuc counter: 0%; ELG1 genotox: 2%; Rab9 prom act: -1%

Results for COC(=O)c1ccc(CN(Cc2ccc(OC)c(OC)c2)S(=O)(=O)c2cc(C(=O)Nc3cccc(C)c3)ccc2F)cc1 ?
FLuc counter: -3%

Results for COc1ccc(-n2nc(C(=O)NCC(=O)N3CCOCC3)c3ccccc3c2=O)c(OC)c1 ?
NPC1 prom act: -2%; ELG1 DNA repair: inconclusive; FLuc counter: 24µM*; ELG1 genotox: 5%; Rab9 prom act: -3%

What do the screens show for `O=S(=O)(Nc1cccc(-c2ccc(N3CCCCCC3)nn2)c1)c1cccc(F)c1`?
NPC1 prom act: 3.2µM*; ELG1 DNA repair: inconclusive; FLuc counter: 2.4µM*; ELG1 genotox: inconclusive; Rab9 prom act: 3.2µM*

What do the screens show for `CCc1cc2c(=O)n(CC(=O)NC3CCCCC3)cnc2s1`?
NPC1 prom act: -1%; ELG1 DNA repair: 15%; FLuc counter: -1%; ELG1 genotox: 2%; Rab9 prom act: 9%

How did N#C/C(=N\Nc1ccc(F)cc1)C(=N)N1CCCCC1 do in these assays?
NPC1 prom act: 0.56µM*; ELG1 DNA repair: inconclusive; FLuc counter: 3µM*; ELG1 genotox: 1.6µM*; Rab9 prom act: 0.63µM*

What do the screens show for `O=C(Nc1ccc(C2SCCS2)cc1)c1ccccc1`?
NPC1 prom act: 1.1µM*; ELG1 DNA repair: inconclusive; FLuc counter: 0.85µM*; ELG1 genotox: inconclusive; Rab9 prom act: 1.4µM*

How did CCOC(=O)C(c1ccccc1)C(Nc1cc(C(F)(F)F)cc(C(F)(F)F)c1)c1ccccn1 (stereo unspecified) do in these assays?
NPC1 prom act: 2%; ELG1 DNA repair: 26%; FLuc counter: 0%; ELG1 genotox: 5%; Rab9 prom act: 1%

Screening data as filed in PubChem BioAssay.
